The full ranking holds about 33,000 sequences; the median of “normalized occupancy” is about 0.075, and the highest 2% start at about 0.095. What follows is part of a selection rich in the highest values, with near analogues and random picks from the rest.

Among the data in PMC4242493, “Sequence specificity incompletely defines the genome-wide occupancy of Myc” are binding signal values, retold here.

The target of this experiment is MaxL homodimer (Homo sapiens, UniProt P61244 1-160). As to the kind of experiment: universal protein-binding microarray (PBM); PBS-based mixture, 10 nM His-tagged protein dimer, 2% milk, 200 ng/uL BSA, 50 ng/uL salmon testes DNA, 0.02% TX-100; detection with Alexa 488 anti-His antibody;; high values mean tight binding. Conditions: protein: recombinant; tags: C-terminal His-tag (pET21a); chain copies: 2; dsDNA, one strand shown. The gist of the method: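 His-tagged protein dimer at 10 nM was incubated on Agilent 4 x 44 K arrays with the 'all 10-mer' universal design. Bound protein was tagged with 10 ng/μL fluorophore-conjugated anti-His antibody, and arrays were scanned on a GenePix 4400A. Binding occupancy for each 8-mer is its fluorescence intensity normalised to the highest-ranked 8-mer's intensity.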
MaxL homodimer, sequence (P61244 whole entry): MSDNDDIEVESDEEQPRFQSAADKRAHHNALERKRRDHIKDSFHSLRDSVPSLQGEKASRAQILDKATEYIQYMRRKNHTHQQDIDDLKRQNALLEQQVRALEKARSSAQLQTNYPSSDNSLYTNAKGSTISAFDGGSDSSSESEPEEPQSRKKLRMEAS
Turning to ACTGTAAT, the binding signal came out at 0.0778 normalized occupancy.
As for GAGGTGGC, the figure is 0.0764 normalized occupancy.
As for AAAATAGG, the figure is 0.076 normalized occupancy; as for AGCGTGGA, 0.106 normalized occupancy; as for AGATGCAG, 0.0757 normalized occupancy.
Turning to CCCGTGGA, the binding signal was 0.0823 normalized occupancy.
In the case of AAGCTACG, the binding signal amounted to 0.0726 normalized occupancy.
Then CAACGCTA, with 0.0734 normalized occupancy; and AGGTCTCA, with 0.074 normalized occupancy; and AACATGGC, with 0.0896 normalized occupancy.
Then CCATGGCG, with 0.0768 normalized occupancy; and CGCGCTTC, with 0.0753 normalized occupancy.
As for CCCACACA, the figure is 0.0838 normalized occupancy.
Regarding CTAACATC, the binding signal is 0.0796 normalized occupancy.
As for GGAAGAGA, the figure is 0.0767 normalized occupancy.
Then ACGTGTTA, with 0.109 normalized occupancy; and CCTGCTAC, with 0.0758 normalized occupancy; and TGGGTCAA, with 0.0772 normalized occupancy.
As for CATACACC, the figure is 0.0901 normalized occupancy; as for ATTAAAGA, 0.0773 normalized occupancy.
For the sequence AAGTGAAG, the binding signal worked out at 0.076 normalized occupancy.
Then CAAACCTC, with 0.0765 normalized occupancy; and ATATGCAC, with 0.092 normalized occupancy; and GAAATCAA, with 0.075 normalized occupancy.
On to GAGGGGAA, for which the binding signal was found to be 0.0755 normalized occupancy.
As for ATCACATG, the figure is 0.158 normalized occupancy.
Turning to AAATGCGG, the binding signal is 0.0791 normalized occupancy.
As for ACCACGGT, the figure is 0.0803 normalized occupancy; as for AGTATCAA, 0.0766 normalized occupancy.
As to ATCTAGTG, the binding signal came to 0.078 normalized occupancy.
Take CTGTGTGA: the binding signal amounted to 0.0738 normalized occupancy.
As for ACCCTGCA, the figure is 0.0751 normalized occupancy; as for AAACGTTT, 0.0755 normalized occupancy.
GCGTGCAC: the binding signal stood at 0.109 normalized occupancy.
Then ACCATTAG, with 0.0781 normalized occupancy.
For the sequence CACATCTG, the binding signal is 0.0871 normalized occupancy.
Then ATCGTGGC, with 0.086 normalized occupancy; and ACAATAGA, with 0.0762 normalized occupancy; and ACGGCATC, with 0.0761 normalized occupancy.
As for CGACATTC, the figure is 0.0758 normalized occupancy.
Then CCCCATTC, with 0.0826 normalized occupancy.
On to CGTCACGA, for which the binding signal was 0.0766 normalized occupancy.
As to GCGACTCA, the binding signal worked out at 0.0767 normalized occupancy.
As for CGACTAAA, the figure is 0.0736 normalized occupancy; as for GTGCATAA, 0.0861 normalized occupancy.
Then CAACATGG, with 0.0932 normalized occupancy; and CACGTTTC, with 0.105 normalized occupancy.
For the sequence ATGGACGG, the binding signal was 0.0788 normalized occupancy.
As for TCATGGGA, the figure is 0.0807 normalized occupancy; as for AATCCACG, 0.0813 normalized occupancy; as for CCACGCGA, 0.131 normalized occupancy.
On to ATACATGG, for which the binding signal amounted to 0.0876 normalized occupancy.
As for CTCGCACC, the figure is 0.0733 normalized occupancy.
As for GCATGCGC, the figure is 0.121 normalized occupancy; as for ACTTTGAA, 0.0759 normalized occupancy; as for CCCCATGC, 0.107 normalized occupancy.
Then ACATGCTG, with 0.124 normalized occupancy; and AGCACGAT, with 0.0857 normalized occupancy.
In the case of CATGTTCG, the binding signal came out at 0.0882 normalized occupancy.
Then GGTAACTA, with 0.077 normalized occupancy; and CACCTGAC, with 0.0973 normalized occupancy.
As for GACAGACC, the figure is 0.0741 normalized occupancy.
Then GCACATGC, with 0.159 normalized occupancy; and AACGTCCG, with 0.0721 normalized occupancy.
As for AATTCGAG, the binding signal is 0.0732 normalized occupancy.
Then GCACGCGA, with 0.109 normalized occupancy.
As for CCGTGGTC, the figure is 0.074 normalized occupancy; as for ACGCGCGA, 0.0786 normalized occupancy; as for ACTAAGTC, 0.0734 normalized occupancy.
As for CACGAGTC, the figure is 0.0906 normalized occupancy.
On to AAGGGGAC, for which the binding signal worked out at 0.0746 normalized occupancy.
As for CTACACGA, the figure is 0.0821 normalized occupancy; as for GACATTGC, 0.0757 normalized occupancy; as for AAGCATAT, 0.0839 normalized occupancy.
On to ACATGTAC, for which the binding signal amounted to 0.0958 normalized occupancy.
For the sequence ACCGTGCC, the binding signal came to 0.0756 normalized occupancy.
Then ACACACGG, with 0.083 normalized occupancy; and ACACAGAG, with 0.0759 normalized occupancy; and AGGCATGG, with 0.0974 normalized occupancy.
As for CCAATTGG, the figure is 0.0757 normalized occupancy; as for GCGTGGAC, 0.0976 normalized occupancy.
Then TGAGATAA, with 0.0797 normalized occupancy; and GCATGGTA, with 0.106 normalized occupancy; and GTAGTAAA, with 0.0757 normalized occupancy.
With CGTTATGA, the binding signal was 0.0829 normalized occupancy.
As for CAGAGACC, the figure is 0.0727 normalized occupancy; as for GACGTGGC, 0.0846 normalized occupancy; as for AATATGGG, 0.0882 normalized occupancy.
Then GGAGAGAC, with 0.0742 normalized occupancy; and GCGTGGCC, with 0.0977 normalized occupancy.
Turning to CAACGTGG, the binding signal came to 0.154 normalized occupancy.
Then CCATGTCC, with 0.0824 normalized occupancy; and CCACGCGG, with 0.32 normalized occupancy; and CATATGGG, with 0.103 normalized occupancy.
Then GAGAAGGA, with 0.0733 normalized occupancy.
As for AAGTATAG, the figure is 0.0813 normalized occupancy; as for ACTATGCG, 0.0817 normalized occupancy; as for CATGCGAA, 0.0898 normalized occupancy.
For the sequence TCACGCAA, the binding signal was 0.0764 normalized occupancy.
As for ATCATGAT, the figure is 0.0928 normalized occupancy; as for GCATGTCA, 0.0972 normalized occupancy; as for GATGTCCA, 0.0757 normalized occupancy.
Regarding ACCACGGA, the binding signal worked out at 0.0736 normalized occupancy.
For the sequence CCACATGA, the binding signal turned out to be 0.134 normalized occupancy.
CCCTGCGG: the binding signal was 0.0745 normalized occupancy.
For the sequence AGGTGGTC, the binding signal came out at 0.0855 normalized occupancy.
On to AAATGTGG, for which the binding signal was 0.088 normalized occupancy.
As for AAAGTGGT, the figure is 0.0721 normalized occupancy; as for CACATGTA, 0.147 normalized occupancy.
